High-throughput results: PubChem BioAssay, National Center for Advancing Translational Sciences (NCATS)
POLK inh = DNA polymerase kappa (human) inhibition; purified Pol kappa, fluorescent DNA synthesis assay, 10 min; 0.53% of 400,000 active; Potency, µM (doses to about 107 µM), most hits filed as inhibitors; AID 588579; Q9UBT6
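Readout: fluorescence, taken kinetically at 0 and 10 min. Conditions: 10 nM Pol kappa, 15 min RT compound preincubation, 50 nM substrate final. Controls: enzyme-free buffer wells.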
Pol beta inh = blocks human DNA polymerase beta activity | P06746 | Pol beta primer extension/strand displacement, fluorescence kinetic | Potency, µM (doses to about 114 µM), hits mostly inhibitors | 1.3% of 340,000 active
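Human Pol beta at 10 nM; strand-displacement substrate 50 nM final. Compound exposure 15 min at room temperature before start, reaction 10 min at room temperature.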
Pol iota inh = blocks human DNA polymerase iota activity; Pol iota fluorescent replication assay, 10 min; Potency, µM (titrated, usually from 115 µM), most hits filed as inhibitors; 1% of 390,000 active; AID 588590
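Pol iota at 10 nM preincubated 15 min with compounds at room temperature; reaction started with fluorescent substrate, 50 nM final. Fluorescence read kinetically at 0 and 10 min; buffer-only wells as negative control.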
Pol eta inh = inhibitors of human DNA polymerase eta | Q9Y253 | recombinant Pol eta, fluorescent DNA replication assay | Potency, µM (top dose mostly 114 µM), usual class: inhibitors | 1.2% of 390,000 active | AID 588591
Target sequence (Q9Y253 whole entry, looked up): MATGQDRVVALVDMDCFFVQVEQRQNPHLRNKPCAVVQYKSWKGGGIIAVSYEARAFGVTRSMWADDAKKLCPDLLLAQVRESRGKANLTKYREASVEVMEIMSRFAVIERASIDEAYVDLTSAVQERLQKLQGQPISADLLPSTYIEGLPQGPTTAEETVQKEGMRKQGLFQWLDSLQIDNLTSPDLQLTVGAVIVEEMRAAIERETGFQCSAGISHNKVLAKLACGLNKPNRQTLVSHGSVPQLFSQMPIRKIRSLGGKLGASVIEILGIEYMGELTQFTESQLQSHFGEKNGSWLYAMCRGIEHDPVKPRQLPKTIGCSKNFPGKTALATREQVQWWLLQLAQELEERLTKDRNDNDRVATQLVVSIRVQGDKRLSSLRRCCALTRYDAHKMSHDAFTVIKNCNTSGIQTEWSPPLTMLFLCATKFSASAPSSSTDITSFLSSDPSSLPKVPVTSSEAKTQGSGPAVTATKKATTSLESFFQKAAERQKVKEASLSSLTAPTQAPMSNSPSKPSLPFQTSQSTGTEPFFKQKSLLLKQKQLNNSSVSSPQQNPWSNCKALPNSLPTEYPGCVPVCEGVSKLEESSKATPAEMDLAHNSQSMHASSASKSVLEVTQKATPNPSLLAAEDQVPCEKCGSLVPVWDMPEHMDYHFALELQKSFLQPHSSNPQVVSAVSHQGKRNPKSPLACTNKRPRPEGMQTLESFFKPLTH
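Pol eta at 10 nM preincubated with compounds 15 min at room temperature; reaction started with fluorescent substrate (50 nM final) and read kinetically at 0 and 10 min.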
GLS inh = blocks human kidney-isoform glutaminase activity. O94925. GLS enzymatic activity, qHTS titration. Potency, µM (highest dose often 45.5 µM), most hits filed as inhibitors. 0.21% of 410,000 active
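hKGA; 45 mM KH2PO4 pH 8.2 + 0.02% Tween-20; cpd via pin tool; 1 mM Gln soln; GluOx/HRP/Amplex Red; RT 30 min; fluor. t0 & final.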
APE1 inh = APE1 (human) endonuclease inhibition. Potency, µM (series often up to 65.8 µM), hits mostly inhibitors. 0.35% of 350,000 active. recombinant APE1, TAMRA/BHQ-2 abasic DNA cleavage fluorescence; also: nearly all actives have a fitted effect of over 55% in size
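Compound pre-exposure to 0.75 nM APE1, 15 min at ambient temperature. Reaction initiated with 50 nM TAMRA/BHQ-2 THF substrate, read immediately in kinetic mode, 525 nm excitation, 598 nm emission.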
A number is an active result; i = inactive; ? = inconclusive; nt = no result shown; [ ] = dose if it differs, or a comment. Rows were chosen to be rich in hits. Some 2.4% of all compounds tested hit in one or more screens of this group. Calls follow the shape of the dose curve; as a rule, active = well fitted curve in the direction sought with a large enough effect; inconclusive = small, poorly fitted or top-dose-only effect, or another doubt; inactive = no such curve, though single readings can be large; an effect the other way counts as inactive or inconclusive.

SMILES | POLK inh | Pol beta inh | Pol iota inh | Pol eta inh | GLS inh | APE1 inh
Cc1ccc(NS(=O)(=O)c2ccc(/C=C/C(=O)O)cc2)cc1Cl | i | i | i | i | i | i
C=CCNC(=O)C1CC(=O)N(c2ccc(OCC(=O)Nc3ccc(Cl)c(C(F)(F)F)c3)cc2)C1 (stereo unspecified) | i | i | i | i | i | i
Cc1cc(C(=O)CSc2nnc(-c3ccco3)o2)c(C)n1Cc1ccco1 | i | 45µM | ? | ? | i | ?
COc1ccc(Cl)cc1NC(=O)CN(c1cc(C)cc(C)c1)S(=O)(=O)c1c(C)n[nH]c1C | ? | i | 79.4µM | ? | i | nt
CC(=O)OCC1=C(C(=O)O)N2C(=O)C(NC(=O)C(C)Cn3cc(Cl)cn3)C2SC1 (stereo unspecified) | i | i | ? | ? | i | i
CSCCC(NS(=O)(=O)c1ccc(Cl)cc1)C(=O)OCC(=O)c1c(C)[nH]c2ccccc12 (stereo unspecified) | i | i | i | i | i | i
O=C(Nc1cc(C(F)(F)F)ccc1F)C1Cc2c(-c3ccccc3Oc3ccccc3)ccnc2O1 (stereo unspecified) | nt | nt | nt | nt | i | nt
Cc1cccc(NC(=O)/C=C/c2cccs2)n1 | ? | 50.1µM | i | i | i | i
COc1cc(/C=C/C(=O)C2C(=O)C=C(C)OC2=O)cc(OC)c1O (stereo unspecified) | i | i | ? | i | i | i
Cc1ccc(CCN2C(=O)c3ccc(C(=O)O)cc3C2=O)cc1 | nt | nt | nt | nt | nt | i
O=C(COc1ccc(Cl)cc1Cl)Nc1ccc(C(=O)Nc2ccccc2C(=O)O)cc1 | i | 32µM | ? | i | ? | i
O=C(NCC(c1ccc(F)cc1)N1CCOCC1)c1nn(-c2ccccc2)c(=O)c2ccccc12 (stereo unspecified) | i | nt | i | i | i | i
CCCOc1ccc(-c2nc(SCc3ccccc3)[nH]c(=O)c2C#N)cc1OC | i | 50µM | i | i | i | i
COc1ccc(-c2cn(CC3CCCCC3)nn2)cc1 | i | i | i | i | i | i
O=c1cc(-c2ccc(O)c(O)c2)oc2cc(O)c([C@@H]3O[C@H](CO)[C@@H](O)[C@H](O)[C@H]3O)c(O)c12 | 20µM | nt | 28.2µM | ? | ? | i
O=C(COc1ccc2ccccc2c1)Nc1ccc(Cc2ccncc2)cc1 | i | ? | 25.1µM | ? | ? | i
Cc1ccc(S(=O)(=O)Cc2ccc(C(=O)N3CCN(Cc4ccccc4)CC3)o2)cc1 | nt | 25µM | nt | nt | nt | i
O=C1N/C(=C/c2cccn2-c2ccc(F)cc2)C(=O)N1Cc1ccccc1 | i | i | i | i | i | i
Cc1ccc(/C=C2\C(=O)ON=C2c2ccccc2)o1 | i | i | i | i | i | i
O=C(NCc1ccco1)C1Cc2ccccc2CN1S(=O)(=O)c1ccccc1F (stereo unspecified) | ? | nt | 13µM | 10µM | i | nt
C[n+]1cc[nH]c1SCC(=O)c1ccc(Cl)cc1 | i | nt | i | i | i | i
CC1CCN(c2ccc(/C=N\Nc3nncn3N)cc2[N+](=O)[O-])CC1 | i | i | 13µM | i | i | i
O=C(O)C1Sc2[nH]c(=O)sc2C2c3ccc(O)cc3OC(=O)C12 (stereo unspecified) | ? | i | ? | i | 8.91µM | i
C[C@H]1CN([C@@H](C)CO)S(=O)(=O)c2ccc(Br)cc2O[C@H]1CN(C)C(=O)NC1CCCCC1 | nt | nt | nt | i | i | nt
Cc1cc2[nH]c(=O)c(=O)[nH]c2cc1S(=O)(=O)N1CCN(c2cccc(Cl)c2)CC1 | i | 35.5µM | ? | i | i | i
SMILES | POLK inh | Pol beta inh | Pol iota inh | Pol eta inh | GLS inh | APE1 inh
O=C(N/N=C/c1ccc(O)cc1O)C1CC1 | i | nt | i | i | i | nt
COC(=O)c1ccc(NC(=O)CSC2=Nc3ccccc3C3CC=NN23)cc1 (stereo unspecified) | i | i | i | i | 14.1µM | i
Cc1ccc(CS(=O)Cc2ccc(C(=O)NCc3ccc4c(c3)OCO4)o2)cc1 (stereo unspecified) | i | i | i | i | i | i
O=C(O)C1Sc2[nH]c(=O)sc2C2c3cc(Br)ccc3OC(=O)C12 (stereo unspecified) | i | i | ? | i | 10µM | i
COc1ccc(S(=O)(=O)N(CC(=O)NCc2ccco2)c2ccccc2OC)cc1 | ? | ? | 50µM | ? | i | i
CCn1c(SCC(=O)Nc2sc3c(c2C(N)=O)CCC(C)C3)nnc1-c1ccco1 (stereo unspecified) | ? | 56µM | 22µM | ? | i | ?
O=C1c2cccc3c([N+](=O)[O-])ccc(c23)C(=O)N1O | i | ? | i | 2.8µM | i | i
O=C(NCc1ccco1)c1ccc(-c2csnn2)cc1 | i | 10µM | ? | i | i | i
C#CCOCCOCCOCCNc1nc(N2CCN(C(=O)[C@H](CCCCN)n3cc(CN)nn3)CC2)nc(N2CCN(C(=O)[C@H](CCCCN)n3cc([C@@H](N)CC(N)=O)nn3)CC2)n1 | i | nt | 8.9µM | i | i | nt
COc1cccc(-c2nc(SCC(=O)Nc3nc(-c4ccccc4)c(C)s3)[nH]c(=O)c2C#N)c1 | i | ? | ? | 79.4µM | i | i
CCn1c(=O)cc(OCC(=O)NCc2ccc(C)o2)c2ccccc21 | i | i | i | i | i | i
Cc1ccccc1NC(=O)NNC(=O)COc1ccc2ccccc2c1 | i | 15.8µM | ? | i | i | i
Cc1ccc(/C=C(/C#N)C(=O)NC(C)c2ccccc2)o1 (stereo unspecified) | i | i | i | i | i | i
Cc1ccc(Cc2cn3cc(-c4ccc(F)cc4)nc3s2)cc1 | i | i | i | i | i | nt
COCCN(C(=O)COC(=O)COc1ccc2c(c1)CCC2)c1c(N)n(Cc2ccccc2)c(=O)[nH]c1=O | i | nt | i | i | i | i
COc1cccc(/C=C2/C(=O)NN(c3ccc(Br)cc3)C2=O)c1O | i | ? | i | 79.4µM | i | i
CCOc1ccc(S(=O)(=O)N2CCC(n3c(C)nc4cccnc43)CC2)cc1 | i | i | i | i | i | nt
Cc1ccc(NC(=O)CN2C(=O)N/C(=C/c3cc(C)n(-c4cccc(C(=O)O)c4)c3C)C2=O)cc1 | ? | 10µM | 44.7µM | 20µM | ? | 11.2µM
CC(C)(O)C(O)COc1c2ccoc2cc2oc(=O)ccc12 (stereo unspecified) | ? | 22.4µM | ? | ? | i | ?
Cc1cc(C)c2cc3c(N)c(C(=O)N4CCOCC4)sc3nc2c1 | i | i | i | i | i | i
O=c1cc(-c2ccc(Cl)cc2)[nH][nH]1 | i | i | 1.6µM | i | i | i
COc1ccc(S(=O)(=O)Cc2ccc(C(=O)N3CCN(Cc4ccccc4)CC3)o2)cc1 | i | i | i | i | i | i
CCCCNC(=O)CCSc1ccc(C)cc1 | i | i | i | i | i | i
CS(=O)(=O)c1cccc(C(=O)Nc2cccc(S(=O)(=O)N3CCCC3)c2)c1 | i | nt | i | i | i | i
O=C(Nc1ccc(O)c2c(=O)cc(-c3cccc(Cl)c3)oc12)c1ccc(F)cc1 | i | i | i | i | i | i
CCN(C(=O)CSc1nnc(-c2cc(OC)c(OC)c(OC)c2)o1)c1ccccc1 | ? | 10µM | ? | i | i | nt
COc1cc2c(NC3CCN(C)CC3)nc(N3CCCN(C)CC3)nc2cc1OCCCN(C)C | i | nt | ? | nt | nt | nt
